Experimental findings from PubChem BioAssay (EPA / NIEHS) are described below.

Test [1] deals with CCAAT/enhancer-binding protein beta (Homo sapiens) (UniProt P17676). The test can be described thus: ATG_C_EBP_CIS: Attagene CIS-FACTORIAL HepG2 Assay for human CCAAT/Enhancer Binding Protein (C/EBP) beta (AID 2282927). The note with it: HepG2 Attagene cis-factorial transcription factor reporter; actives raise or lower the signal. Summed up: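 HepG2, transient MRTU transfection, 24 h treatment. RT-PCR plus CE fluorescence; DMSO negative control, bidirectional fit.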

A short description of test [2]: ATG_CMV_CIS: Attagene CIS-FACTORIAL HepG2 Assay for human CMV (Internal Marker) (AID 2282928).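 Further: endpoint acts as a background internal control marker rather than a target.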 The note with it: HepG2 CMV promoter reporter, transcription factor profiling; actives raise or lower the signal. The essentials: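 Fluorescence intensity of RT-PCR-derived reporter fragments, resolved by capillary electrophoresis, gives the signal. HepG2 liver cells bearing transfected cis-element reporters were treated 24 h; activity in either direction was fit relative to DMSO-treated controls.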

Test [3] can be described thus: ATG_DR4_LXR_CIS: Attagene CIS-FACTORIAL HepG2 Assay for human Liver X Receptor (LXR), DR4 submotif (AID 2282929). The note with it: HepG2 Attagene DR4 cis-reporter, mRNA transcription; actives raise or lower the signal. The essentials:
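After transient transfection with multiplexed cis-promoter reporter units, HepG2 cells received test chemicals for 24 h. Reporter mRNA induction, detected by fluorescence after RT-PCR and capillary electrophoresis, was scored relative to DMSO.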

Test [4] has as its target Aryl hydrocarbon receptor (Homo sapiens) (UniProt P35869). The test can be described thus: ATG_Ahr_CIS: Attagene CIS-FACTORIAL HepG2 Assay for human Aryl Hydrocarbon Receptor (Ahr) (AID 2282930). The note with it: HepG2 AhR cis-factorial reporter transcription; actives raise or lower the signal. Summed up: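 Endogenous factor activity is tracked through cis-promoter reporter units transfected into HepG2 cells. Transcript levels at 24 h are read by fluorescent RT-PCR and capillary electrophoresis, with activity in either direction scored relative to DMSO.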

Test [5] in a line: ATG_AP_2_CIS: Attagene CIS-FACTORIAL HepG2 Assay for human Activator Protein 2 (AP-2) (AID 2282932). The note with it: HepG2 AP-2 cis-reporter, Attagene transcription factor profiling; actives raise or lower the signal. The essentials:
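Read-out: fluorescent reporter mRNA via RT-PCR and capillary electrophoresis, 24 h post-dose in transiently transfected HepG2. Endogenous factors drive cis-promoter reporters; gain or loss of signal fitted bidirectionally against DMSO.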

A short description of test [6]: ATG_BRE_CIS: Attagene CIS-FACTORIAL HepG2 Assay for human Bone Morphogenetic Protein (BMP) Response Element (BRE) (AID 2282933). The note with it: HepG2 BMP response element reporter, Attagene transcription factor profiling; actives raise or lower the signal. The essentials:
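Read-out: reporter mRNA induction quantified by RT-PCR and capillary electrophoresis after 24 h chemical exposure of transfected HepG2 cells. Endogenous factor activity on the BMP response element; gain or loss fitted against DMSO baseline.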

Activity calls are given as the source filed them. How the source made its calls: active means hit-call score of the fitted dose curve at least 0.9, where 1 is the maximum; inactive means score below 0.9.

Chain of CCAAT/enhancer-binding protein beta (Homo sapiens) (P17676 whole entry, looked up): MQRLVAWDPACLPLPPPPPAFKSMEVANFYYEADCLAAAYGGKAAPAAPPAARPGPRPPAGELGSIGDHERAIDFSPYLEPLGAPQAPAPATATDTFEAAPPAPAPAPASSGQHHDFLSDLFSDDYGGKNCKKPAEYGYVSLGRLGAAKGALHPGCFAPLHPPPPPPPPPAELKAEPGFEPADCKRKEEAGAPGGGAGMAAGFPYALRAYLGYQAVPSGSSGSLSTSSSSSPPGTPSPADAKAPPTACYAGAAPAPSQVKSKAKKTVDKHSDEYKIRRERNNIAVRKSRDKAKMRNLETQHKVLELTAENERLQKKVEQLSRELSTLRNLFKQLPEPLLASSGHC
Chain of Aryl hydrocarbon receptor (Homo sapiens) (P35869 whole entry, looked up): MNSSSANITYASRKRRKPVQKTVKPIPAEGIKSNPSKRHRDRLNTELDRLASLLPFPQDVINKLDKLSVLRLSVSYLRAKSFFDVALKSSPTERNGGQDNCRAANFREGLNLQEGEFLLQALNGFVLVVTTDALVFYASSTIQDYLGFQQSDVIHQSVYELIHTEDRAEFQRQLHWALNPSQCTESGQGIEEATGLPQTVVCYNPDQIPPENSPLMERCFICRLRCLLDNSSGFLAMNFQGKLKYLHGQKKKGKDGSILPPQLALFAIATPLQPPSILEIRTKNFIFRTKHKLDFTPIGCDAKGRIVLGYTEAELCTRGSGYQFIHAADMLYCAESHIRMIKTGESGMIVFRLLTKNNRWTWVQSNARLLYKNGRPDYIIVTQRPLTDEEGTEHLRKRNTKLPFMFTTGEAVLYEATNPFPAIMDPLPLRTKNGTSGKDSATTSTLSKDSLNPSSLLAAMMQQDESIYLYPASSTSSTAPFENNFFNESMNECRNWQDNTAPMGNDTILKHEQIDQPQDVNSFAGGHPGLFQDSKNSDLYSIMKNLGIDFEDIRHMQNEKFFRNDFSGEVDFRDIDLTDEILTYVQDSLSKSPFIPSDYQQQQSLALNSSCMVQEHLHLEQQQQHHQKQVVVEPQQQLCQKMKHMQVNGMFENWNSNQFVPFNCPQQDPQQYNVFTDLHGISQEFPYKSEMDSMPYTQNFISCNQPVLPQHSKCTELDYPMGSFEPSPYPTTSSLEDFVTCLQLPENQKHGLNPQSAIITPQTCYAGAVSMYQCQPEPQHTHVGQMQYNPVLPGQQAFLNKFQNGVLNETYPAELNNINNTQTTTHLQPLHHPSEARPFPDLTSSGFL

`O=C1OC2(c3ccc(O)cc3Oc3cc(O)ccc32)c2ccccc21`: the outcome in test [1], in test [2], in test [3], in test [5] and in test [6] was inactive. Further, the AC50 in test [4] was 25.9 µM (active).

Broadly, the AC50 is the concentration at which the activity in the assay is half-maximal.
